# Shown are actives, neighbours in structure and some others; about 22% of the full set was active somewhere.
# Measles CPE = protection of cells from measles virus. AID 841. Measles virus-infected cells, CPE protection, absorbance. protection (pct of control), % at 4 µM. hit rate 1.5% among 140,000; in the data active = protection mostly above about 24%, no sharp cut-off; inactive = mostly below about 26%
# CYP2C19 activ = increases human CYP2C19 enzyme activity. activation factor at 5 µM. recombinant CYP2C19, luciferin-H EGE luminescence; active compounds read high; 0 = fully inhibited enzyme, 1 = untreated enzyme. 96,000 tested, under 10 active;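 active = activation factor of at least 2 at 5 µM in the primary screen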;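 note: 0 = wells with 2.5 mM tranylcypromine and 1 = vehicle-only wells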
# Target sequence (P33261 whole entry, looked up): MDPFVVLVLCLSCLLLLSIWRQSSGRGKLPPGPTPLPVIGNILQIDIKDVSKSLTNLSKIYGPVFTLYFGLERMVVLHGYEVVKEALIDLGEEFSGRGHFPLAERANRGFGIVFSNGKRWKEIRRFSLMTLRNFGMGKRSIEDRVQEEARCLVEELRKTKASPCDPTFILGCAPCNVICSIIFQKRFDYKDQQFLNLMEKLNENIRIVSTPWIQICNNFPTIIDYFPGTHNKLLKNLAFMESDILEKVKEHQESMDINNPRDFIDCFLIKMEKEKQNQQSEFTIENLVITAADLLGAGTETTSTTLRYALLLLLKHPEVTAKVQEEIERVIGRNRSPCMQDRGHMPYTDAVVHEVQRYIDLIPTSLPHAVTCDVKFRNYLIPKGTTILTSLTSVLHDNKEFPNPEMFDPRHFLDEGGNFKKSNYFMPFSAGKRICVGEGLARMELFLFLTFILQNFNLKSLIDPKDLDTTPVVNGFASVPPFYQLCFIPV
# CYP2C9 activ = increases human cytochrome P450 2C9 activity; recombinant CYP2C9, luciferin-H conversion, luminescence; active compounds read high; factor 1 = untreated enzyme, 0 = blocked; activation factor at 5 µM; hit rate 1.4% among 96,000;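 active = activation factor of 2 or more for CYP2C9 at a 5 µM dose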;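 note: 0 = sulfaphenazole-blocked wells and 1 = vehicle-only wells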
# CYP2C9 inhib = inhibitors of human CYP2C9; P11712; CYP2C9 Supersomes, luciferin-H conversion, luminescence; inhibition, % at 5 µM; hit rate 20% among 96,000;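 active = blocking of liver enzyme CYP2C9 beyond about 50% at 5 µM, limit read from the data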
# CYP2C19 inhib = human CYP2C19 inhibition. CYP2C19 Supersomes, luciferin-H EGE luminescence, 30 min. inhibition, % at 5 µM. hit rate 21% among 96,000. AID 778;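 active = CYP2C19 inhibition above a set limit at 5 µM in the primary screen, cut at about 50% in these data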;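 note: plate controls were negative control wells for no effect and 2.5 mM tranylcypromine positive control for full effect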
# * = called active by the depositor; · = no result shown.
SMILES,Measles CPE,CYP2C19 activ,CYP2C9 activ,CYP2C9 inhib,CYP2C19 inhib
CC1(C)N=C(c2cccc(F)c2)C(=O)N1,3,0.4,0.9,11,60*
CC(Sc1nc(N2CCCCC2)c2c(c1C#N)CCCC2)C(=O)O (centres undefined),20,0.7,0.1,90*,31
O=C(Nc1cnccn1)c1cccs1,7,1.1,1.1,-9,-10
Nc1cc(C(=O)O)ccc1Nc1ccc(F)c(F)c1,12,1,1.1,-10,2
O=C(CSc1nnc(C2COc3ccccc3O2)o1)NC1CCCCC1 (centres undefined),7,0.5,0.4,58*,50*
CNCc1ccccc1Sc1ccc(O)c(O)c1,11,·,·,·,·
O=C(C1CCCN(S(=O)(=O)c2ccc(F)cc2)C1)N(Cc1cccs1)C1CC1 (centres undefined),49*,0.1,0.3,73*,95*
O=S(=O)(NC1CC1)c1ccc(S(=O)(=O)N2CCCC3(CCCCC3)C2)cc1,7,0.7,0.5,49,26
CNC(=O)CN(c1ccc(OC)cc1)S(=O)(=O)c1ccc(F)cc1,2,·,·,·,·
CC(C(=O)N1CCc2ccccc21)n1cccc1 (centres undefined),21,0.2,1,-4,82*
O=C(COC(=O)C1CCN(S(=O)(=O)c2ccc3c(c2)OCCO3)CC1)Nc1ccc(C(F)(F)F)cc1,4,·,·,·,·
Cc1cc2c(c(=O)n1Cc1cccnc1)C(c1cccs1)C(C#N)=C(N)O2 (centres undefined),24,0.8,0.7,31,16
O=C(Nc1ccc2c3c(cccc13)CC2)c1ccco1,14,0.8,2*,-99,23
Cc1cc(C)nc(-n2nc(C)c(C3(O)C(=O)Nc4ccccc43)c2N)n1 (centres undefined),5,1.2,1,-2,-18
CCOC(=O)c1sc2nc(CC(=O)OC)nc(N3CCN(c4ccccn4)CC3)c2c1C,·,0.3,0.2,85*,68*
CC(C)Nc1nc(NC(C)C)nc(NS(=O)(=O)c2ccc(N)cc2)n1,30*,·,·,·,·
N#C/C(=C/c1ccc(N2CCOCC2)o1)c1nc2ccccc2[nH]1,10,·,·,·,·
CC(NC(=O)Cn1cc2c(n1)CCCCC2)c1ccccc1 (centres undefined),6,1,1,4,-1
CN1CCN(Cc2cc(=O)oc3cc4c(cc23)CCC4)CC1,7,0.4,0.4,64*,63*
CC(C)Cc1nnc(NS(=O)(=O)c2ccc(Cl)cc2)s1,12,0.9,0.3,70*,9
CCOC(=O)c1c(C)[nH]c(C(=O)Cn2nnc(-c3ccccc3Cl)n2)c1C,11,0.8,0.2,82*,19
Cc1nnc(SCC(=O)N2CCc3ccccc3C2)n1-c1ccccc1,7,·,·,·,·
Cc1ccc(NC(=S)NCCc2c[nH]c3ccccc23)cc1,11,0.1,0.8,19,86*
NC(=O)CC[C@H](NC(=O)OCc1ccccc1)C(=O)OCc1ccc(Cl)cc1,9,·,·,·,·
CCC(C)NC(=O)CO/N=C/c1ccccc1OC(F)F (centres undefined),12,·,·,·,·
SMILES,Measles CPE,CYP2C19 activ,CYP2C9 activ,CYP2C9 inhib,CYP2C19 inhib
CCc1ccc(C2=NN(CCC(=O)NC3CC3)C(=O)CC2)cc1,25,·,·,·,·
CCOc1ccccc1CNC(=O)c1cc2oc3ccccc3c2n1CC,35*,0.3,1.1,-11,66*
CCOC(=O)c1cccc(NS(=O)(=O)c2ccc(NC(C)=O)cc2)c1,16,0,0,98*,100*
CNc1nc(Nc2ccc(Br)cc2)nc(N)c1[N+](=O)[O-],27,·,·,·,·
O=C(OCCCN1C(=O)c2ccccc2C1=O)c1ccco1,7,0.5,0.4,62*,54*
CC(=O)Nc1ccc(C(=O)OCc2ccccc2Cl)cc1,16,·,·,·,·
c1ccc2c(C3=NNC(=NC4CC4)SC3)c[nH]c2c1,28,·,·,·,·
COCCNC(=O)c1c[nH]n2c(=O)cc(C3CCN(C(=O)OC(C)(C)C)CC3)nc12,13,0.9,0.4,62*,9
O=C(NC1CC1)c1ccc(CS(=O)(=O)c2c(Cl)cccc2Cl)o1,8,1,1.4,-42,2
O=C1Nc2cc(Cl)c(Cl)cc2N(O)N1c1ccccc1,18,1,0.9,10,1
